CYP2C9 activ – human CYP2C9 activators, primary screen, biochemical, luminescence | Cytochrome P450 2C9 (Homo sapiens), P11712 | recombinant CYP2C9, luciferin-H conversion; hits give high values; factor 1 = untreated enzyme, 0 = blocked | activation factor at 5 µM | 96,000 compounds, 1.4% hits;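 active = activation factor of 2 or more for CYP2C9 at a 5 µM dose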
CYP2C19 inhib – blockers of cytochrome P450 2C19 activity – biochemical, luminescence, ADME assay, primary screen. CYP2C19 Supersomes, luciferin-H EGE luminescence, 30 min. inhibition, % at 5 µM. P33261. AID 778, 2007. 96,000 compounds, 21% hits;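 active = CYP2C19 inhibition above a set limit at 5 µM in the primary screen, cut at about 50% in these data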
Target sequence (P33261 whole entry, looked up): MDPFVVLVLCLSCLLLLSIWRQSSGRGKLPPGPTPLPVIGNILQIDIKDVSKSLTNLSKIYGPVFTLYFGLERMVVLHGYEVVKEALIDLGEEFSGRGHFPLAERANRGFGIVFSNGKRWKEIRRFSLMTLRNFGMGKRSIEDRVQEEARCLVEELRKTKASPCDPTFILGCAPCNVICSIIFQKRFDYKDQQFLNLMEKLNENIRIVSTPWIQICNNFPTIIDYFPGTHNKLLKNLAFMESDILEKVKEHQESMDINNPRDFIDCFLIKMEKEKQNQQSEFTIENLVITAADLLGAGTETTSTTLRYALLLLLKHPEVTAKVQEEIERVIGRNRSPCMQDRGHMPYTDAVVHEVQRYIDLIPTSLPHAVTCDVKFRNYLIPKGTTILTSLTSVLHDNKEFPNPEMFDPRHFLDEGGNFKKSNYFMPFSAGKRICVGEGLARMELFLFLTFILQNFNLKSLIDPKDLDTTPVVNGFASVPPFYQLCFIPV
CYP2C9 inhib – blockers of cytochrome P450 2C9 activity – biochemical, luminescence, ADME assay, primary screen | CYP2C9 Supersomes, luciferin-H conversion | inhibition, % at 5 µM | 96,000 compounds, 20% hits | AID 777, 2007 | P11712;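 active = blocking of liver enzyme CYP2C9 beyond about 50% at 5 µM, limit read from the data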
PostGolgi ctrl – growth inhibition of yeast control strain, primary screen, counter-screen for post-Golgi transport modulator project | efflux-deficient yeast background strain, growth absorbance A615, 16 h | inhibition, % at 10 µM | 98,000 compounds, 5% hits
PostGolgi yeast – phenotypic screen on post-Golgi transport, primary screen; post-Golgi transport phenotypic cell assay; inhibition, % at 10 µM; 98,000 compounds, 0.9% hits;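 note: yeast cells grown in 1536-well plates; yeast grown about 18 h at 30C before absorbance read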
CYP2C19 act – human CYP2C19 activators, primary screen, biochemical, luminescence; activation factor at 5 µM; 96,000 tested, under 10 active; AID 1025, 2008; Cytochrome P450 2C19 (Homo sapiens), P33261; recombinant CYP2C19, luciferin-H EGE luminescence; hits give high values; 0 = fully inhibited enzyme, 1 = untreated enzyme;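 active = activation factor of at least 2 at 5 µM in the primary screen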
Hits are given with their value; . = inactive; / = no result shown. Hits are enriched below; roughly 32% of the tested compounds scored in any of these assays. Cut-off read from the data, not from the text of the source, unless noted: active = inhibition above about 30%; inactive = the rest.

SMILES | CYP2C9 activ | CYP2C19 inhib | CYP2C9 inhib | PostGolgi ctrl | PostGolgi yeast | CYP2C19 act
COc1ccc(C(C)=O)cc1COc1ccc(-n2cnnn2)cc1 | . | 99 | 93 | . | . | .
COc1ccccc1C(=O)NCCn1ccc2ccccc21 | . | 88.3 | . | . | . | .
Cc1cc(Br)c(S(=O)(=O)NCCN2CCOCC2)cc1C | . | . | . | . | . | .
CC(C)C[C@H](NC(=O)OC(C)(C)C)C(=O)N/N=C/C1=Cc2ccccc2OC1C (stereo partly specified) | . | . | . | . | . | .
COc1ccc(Cl)cc1N1C(=O)/C(=C\c2sccc2C)N=C1SCC(=O)NC1CC1 | . | 97 | 97 | . | . | .
CC1(CC(=O)O)C(=O)N=C2C=CC=CN21 (stereo unspecified) | / | / | / | . | . | /
C=CCNC(=O)c1onc(CSc2cc(C)ccc2C)c1C(=O)O | . | . | 77 | . | . | .
COc1ccc(-c2cc(C(=O)N3CCN(C(c4ccccc4)c4ccccc4)CC3)no2)cc1 | . | . | . | 42 | . | .
CNC(=O)NC(=O)CSc1nnc(-c2ccco2)n1Cc1ccccc1 | . | . | . | . | . | .
CCOC(=O)CSc1nnc(CNC(=O)c2cc(OC)c(OC)c(OC)c2)n1C | . | . | . | . | . | .
Cc1ccc(N(CC(N)=O)C2SC(=O)N(C)C2=O)cc1 (stereo unspecified) | . | . | . | . | . | .
Cc1cccc(C(C)C)c1-n1nnnc1-c1ccccc1 | . | 70.4 | 82.4 | . | . | .
Cc1cc2ccccc2n1CCNC(=O)C1CCCC1 | . | 94 | 52 | . | . | .
Cc1nc(NC(C)C)c2cnn(CCc3ccccc3)c2n1 | . | 77 | . | . | . | .
Cc1ccc(-c2cc(C(F)F)n3ncc(C(=O)NCc4ccco4)c3n2)cc1 | . | . | . | . | . | .
CCN(CC)S(=O)(=O)c1ccc2[nH]cc(C(=O)NCCCN3CCCCC3C)c(=O)c2c1 (stereo unspecified) | . | . | . | . | . | .
O=C(CN1CCN(C(=O)c2cccs2)CC1)NC1CCCCC1 | . | . | . | . | . | .
O=C(N/C(=C/c1ccc(Cl)cc1)c1nc2ccccc2[nH]1)c1ccco1 | . | . | . | . | . | .
Cc1ccc(C2CC(=O)C=C(O)C2)cc1 (stereo unspecified) | . | . | . | . | . | .
O=C(CSCC(=O)c1ccccc1)Nc1ccccc1Cl | . | 68.0 | . | . | . | .
CCOC(=O)N1CCC(N2C(=O)c3ccc(C(=O)NCc4ccc(F)cc4)cc3C2=O)CC1 | . | . | 58 | . | . | .
COc1ccc2nc(NC(=O)CSc3nccc(C)n3)sc2c1 | . | . | . | . | . | .
Cc1cc(C(=O)OC2CCOC2=O)c2ccccc2n1 (stereo unspecified) | . | . | . | . | . | .
Cc1ccc(OCCCOc2cccc3cccnc23)cc1C | 2.8 | 72 | . | . | . | .
C(=C\c1nc2ccccc2[nH]1)/c1ccccc1 | . | 72 | 60 | . | . | .
SMILES | CYP2C9 activ | CYP2C19 inhib | CYP2C9 inhib | PostGolgi ctrl | PostGolgi yeast | CYP2C19 act
COc1cccc(-c2nnc(SCC(=O)NCc3ccc4c(c3)OCO4)n2Cc2ccco2)c1 | . | . | 72 | . | . | .
C/C(=N/NC(=O)c1cc(C2CC2)[nH]n1)c1cccs1 | . | . | . | . | . | .
CCOC(=O)c1c(C)[nH]c(C(=O)COC(=O)CNC(=O)C2CCCCC2)c1C | . | . | . | . | . | .
CCOC(=O)c1c(C)[nH]c(C)c1C(=O)CSc1nnc(-c2ccncc2)n1Cc1ccccc1 | . | 100 | 98 | . | . | .
Cc1cc(C(=O)CSc2nnc(N)s2)c(C)n1CCc1ccc(F)cc1 | . | 96 | 88 | . | . | .
CCOc1ccc(OCCN(C)Cc2ccccc2)cc1 | . | . | . | . | . | .
CCC1(C)CC(C(CC(=O)O)c2ccc(C)cc2)CCO1 (stereo unspecified) | . | . | . | . | . | .
Cc1ccc(O)c(NC(=O)C2CC(c3c(F)cccc3Cl)=NO2)c1 (stereo unspecified) | . | 94.3 | . | . | . | .
CCOc1ccccc1N1CC(C(=O)Nc2nccs2)CC1=O (stereo unspecified) | . | . | . | . | . | .
COCCCN=C(c1ccco1)n1c(=S)nc(-c2ccco2)n(CCCOC)c1=S | . | . | 61 | . | . | .
COc1ccc(CNc2nc(SC)n[nH]2)cc1OC | . | . | . | . | . | .
CCOC(=O)c1nn(-c2cccc(Cl)c2)c(C)c1C(C)=O | . | 100 | 64 | . | . | .
Cc1ccc2oc3c(c(=O)c2c1)C(c1cccc(O)c1)N(c1ccccn1)C3=O (stereo unspecified) | . | . | . | . | . | .
C=CCOC(=O)C1=C(C)NC(C)=C(C(=O)OCC=C)C1c1ccc(O)cc1 | . | 100 | 100 | / | / | .
CCOC(=O)c1cc2c(C)n(-c3ccc(C)cc3)c(C)c2ccc1=O | . | . | 58.9 | . | . | .
Cc1nn(CC(=O)Nc2ccc3c(c2)oc2ccccc23)c(=O)c2ccccc12 | . | . | . | . | . | .
O=C(N/N=C1/CCCc2ccccc21)C(c1ccccc1)c1ccccc1 | . | . | . | . | . | .
O=C(Nc1ccccc1-c1ccccc1)C1CCCN(c2ncccn2)C1 (stereo unspecified) | . | 73 | 51 | . | . | .
CCOC(=O)c1ccc(NC(=O)Nc2cc(C)on2)cc1 | . | . | . | . | . | .
Cc1ccn2c(C(=O)c3ccc(Cl)cc3)cnc2c1 | . | 79 | 75 | . | . | .
COc1ccc(C(=O)NCc2oc(-c3ccccc3)cc2C(=O)O)cc1 | . | . | . | . | . | .
CCOc1ccc(C(C)(C)C)cc1S(=O)(=O)N1CC(C)OC(C)C1 (stereo unspecified) | . | 79 | 63 | . | . | .
O=C(C1COc2ccccc2O1)N1CCOCC1 (stereo unspecified) | . | . | . | . | . | .
Cc1cc(NC(=O)C(C)(C)C)no1 | . | . | . | . | . | .
COc1cc(OC)cc(C(=O)NCCn2ccc3ccccc32)c1 | . | 77.7 | . | . | . | .
Cc1ccc(Oc2ccccc2/C=C/C(=O)O)cc1 | . | . | . | . | . | .
Cc1ccccc1OCC(=O)Nn1c(COc2ccccc2)nc2ccccc2c1=O | . | . | 99.6 | . | . | .

Screening results: PubChem BioAssay, several laboratories
